Inconclusive results are not listed. Activity calls are given as the source filed them. Unless noted, the call rests on the fitted dose curve; in most records, active means well fitted curve in the direction sought with a large enough effect in the repeat runs; inconclusive means weak or mixed curves; inactive means flat fitted curve, though single readings scatter.
How the values were obtained:
[1] = qHTS assay to test for compound auto fluorescence at 535 nm (green) in HEK293 cells (AID 720680)
[2] = qHTS assay to test for compound auto fluorescence at 460 nm (blue) in HEK293 cell free culture (AID 720681)
Procedure, shortened: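 Blue fluorescence (Ex 405/Em 460 nm, triamterene-equivalent) was read immediately after pin transfer of compound or DMSO into medium (DMEM, 10% FBS) without cells.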

[3] = qHTS assay to test for compound auto fluorescence at 535 nm (green) in HEK293 cell free culture (AID 720682)
Procedure, shortened: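 Compounds were pin-transferred into cell-free DMEM with 10% FBS, and green fluorescence was read at excitation 485 nm and emission 535 nm. Intensities were expressed as fluorescein-equivalent values.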

[4] = qHTS assay to test for compound auto fluorescence at 590 nm (red) in HEK293 cell free culture (AID 720683)
Procedure, shortened: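 Red-channel autofluorescence of compounds in culture medium (DMEM, 10% FBS), no cells, measured at 540/590 nm. Rose Bengal sodium is the reference fluorophore for equivalence.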

[5] = qHTS assay to test for compound auto fluorescence at 590 nm (red) in HepG2 cell free culture (AID 720684)
Procedure, shortened: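 Plate contents were MEM with 10% FBS plus test compound or DMSO, no cells. Fluorescence was recorded with 540 nm excitation and 590 nm emission.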

[6] = qHTS assay to test for compound auto fluorescence at 460 nm (blue) in HepG2 cell free culture (AID 720685)
Procedure, shortened: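 Compound (23 nL) or DMSO pinned into cell-free MEM with 10% FBS; blue fluorescence read at 405/460 nm excitation/emission, expressed as auto-fluorescence equivalency to triamterene.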

[7] = qHTS assay to test for compound auto fluorescence at 535 nm (green) in HepG2 cell free culture (AID 720686)
[8] = qHTS assay to test for compound auto fluorescence at 460 nm (blue) in HepG2 cells (AID 720687)
Procedure, shortened: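 Blue-channel autofluorescence (Ex/Em 405/460 nm, triamterene-equivalent) was measured after 1 hr compound exposure at 37 C, 5% CO2. Cells were HepG2, plated overnight at 37 C in MEM plus 10% FBS.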

[9] = target: Glucocorticoid receptor (Homo sapiens) (UniProt P04150); test: qHTS assay to identify small molecule agonists of the glucocorticoid receptor (GR) signaling pathway (AID 720691; active means well fitted activation curve with a large enough effect in the signal ratio in the repeat runs, not every such curve was filed as active; the % refers to the signal ratio)
Procedure, shortened: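 qHTS in GR-bla HeLa cells: 4 h settling at 37 C/5% CO2, 18 h compound incubation at 37 C, 2 h LiveBLAzer B/G FRET substrate at room temperature, fluorescence intensity measured.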

[10] = target: Glucocorticoid receptor (Homo sapiens) (UniProt P04150); test: qHTS assay to identify small molecule antagonists of the glucocorticoid receptor (GR) signaling pathway (AID 720692; active means well fitted inhibition curve with a large enough effect in the signal ratio in the repeat runs, not every such curve was filed as active; the % refers to the signal ratio)
Procedure, shortened: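 Inhibition of glucocorticoid signalling is measured in HeLa cells with a GRE-controlled beta-lactamase reporter; cells are co-treated with compound and 5 nM dexamethasone (final) for 18 h before FRET substrate readout.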

Measured: Potency

Glucocorticoid receptor (Homo sapiens), sequence (P04150 whole entry, looked up): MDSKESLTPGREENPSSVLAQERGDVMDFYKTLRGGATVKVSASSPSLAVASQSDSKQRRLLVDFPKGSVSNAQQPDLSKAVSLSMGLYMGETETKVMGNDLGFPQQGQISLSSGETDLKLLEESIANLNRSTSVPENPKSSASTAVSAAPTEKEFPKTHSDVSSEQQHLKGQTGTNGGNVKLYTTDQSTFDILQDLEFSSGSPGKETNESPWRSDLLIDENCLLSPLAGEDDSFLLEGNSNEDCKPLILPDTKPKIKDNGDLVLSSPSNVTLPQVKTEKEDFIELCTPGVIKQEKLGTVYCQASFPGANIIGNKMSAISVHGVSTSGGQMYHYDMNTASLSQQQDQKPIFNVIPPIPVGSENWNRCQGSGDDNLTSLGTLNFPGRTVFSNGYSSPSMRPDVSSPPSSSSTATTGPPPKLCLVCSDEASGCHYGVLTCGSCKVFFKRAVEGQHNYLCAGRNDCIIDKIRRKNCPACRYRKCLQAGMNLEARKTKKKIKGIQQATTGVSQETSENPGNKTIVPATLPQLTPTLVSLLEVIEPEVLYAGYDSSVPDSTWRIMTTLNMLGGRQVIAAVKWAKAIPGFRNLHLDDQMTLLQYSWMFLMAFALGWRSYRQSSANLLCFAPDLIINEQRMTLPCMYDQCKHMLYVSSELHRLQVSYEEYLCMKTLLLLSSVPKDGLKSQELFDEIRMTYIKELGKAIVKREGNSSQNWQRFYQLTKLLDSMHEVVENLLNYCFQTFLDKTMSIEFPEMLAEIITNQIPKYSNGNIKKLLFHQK

Cl/C=C/Cl
inactive: all assays above

CC(=O)/C=C/c1ccccc1
inactive: all assays above

O=C/C=C/c1ccccc1
inactive: all assays above

C=CC#N
inactive: all assays above

O=C(O)C(Br)Br
inactive: all assays above

CCOc1ccc(N)cc1
inactive: all assays above

C=CC(=O)OCC(CC)CCCC (stereo not given)
inactive: all assays above

CSc1nnc(C(C)(C)C)c(=O)n1N
inactive: all assays above

N#Cc1cccc(C#N)c1
inactive: all assays above

COP(=S)(OC)SCN1C(=O)c2ccccc2C1=O
inactive: all assays above

C[C@H]1C(=O)O[C@@H]2CCN3CC=C(COC(=O)[C@](C)(O)[C@]1(C)O)[C@H]23
inactive: all assays above

CCOP(=S)(OCC)Oc1cc(C)nc(C(C)C)n1
inactive: all assays above

CCNc1nc(Cl)nc(NC(C)C)n1
inactive: all assays above

CN(C)CCC#N
inactive: all assays above

c1ccc2c(c1)CCCC2
inactive: all assays above

CC[N+](=O)[O-]
inactive: all assays above

CN1C(=O)CCS(=O)(=O)C1c1ccc(Cl)cc1 (stereo not given)
inactive: all assays above

ClCCOCCCl
inactive: all assays above

Cc1ccc(N=C=O)cc1N=C=O
inactive: all assays above

OC[C@@H](O)[C@H]1O[C@@H]2O[C@H](C(Cl)(Cl)Cl)O[C@@H]2[C@H]1O
inactive: all assays above

O=[N+]([O-])c1cc([As](=O)(O)O)ccc1O
inactive: all assays above

Source: PubChem BioAssay (Tox21)
